# Experimental data from the supplement of paper PMC8728848.
# This excerpt belongs to a sample that is enriched for the strongest signals.
# How the values were obtained:
# Test in all cases: glycan array binding signal (z-score within array); higher = stronger binding
# Settings in all cases: glycan notation: IUPAC condensed, linker removed
# [1] = biological target: Fuc(a1-2)Gal(b1-3)GlcNAc
# In short: (§1)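 Glycan array data were curated from 3228 arrays in the Consortium for Functional Glycomics database and kept only where the protein sequence was available. Glycan names were converted to IUPAC-condensed notation, and columns mapping to the same glycan were averaged. The binding signal is a within-array Z-score, averaged across arrays of the same protein sequence at different concentrations or buffers and across linkers. Negative Z-scores can be read as non-binding.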
# [2] = biological target: Fuc(a1-2)[GalNAc(a1-3)]Gal(b1-3)GlcNAc
# In short: as §1
# [3] = biological target: Fuc(a1-3)[GalNAc(b1-4)]GlcNAc
# In short: as §1
# [4] = biological target: Gal(a1-4)Gal(b1-4)Glc
# In short: as §1
# [5] = biological target: Gal(a1-4)GlcNAc
# In short: as §1
# [6] = biological target: Gal(b1-3)GlcNAc(b1-3)Gal(b1-4)GlcNAc
# In short: as §1
# [7] = biological target: Gal(b1-3)[Fuc(a1-4)]GlcNAc(b1-3)Gal(b1-3)[Fuc(a1-4)]GlcNAc
# In short: as §1
# [8] = biological target: Gal(b1-4)GlcNAc(a1-6)Gal(b1-4)GlcNAc
# In short: as §1
# [9] = biological target: Gal3S(b1-4)Glc
# In short: as §1
# [10] = biological target: Gal4S(b1-4)GlcNAc
# In short: as §1
# [11] = biological target: GalNAc(a1-3)GalNAc
# In short: as §1
# [12] = biological target: Glc(a1-6)Glc(a1-6)Glc
# In short: as §1
# [13] = biological target: GlcA(b1-3)GlcNAc
# In short: as §1
# [14] = biological target: GlcNAc(b1-2)Gal(b1-3)GalNAc
# In short: as §1
# [15] = biological target: GlcNAc(b1-3)Gal
# In short: as §1
# [16] = biological target: GlcNAc(b1-4)Gal(b1-4)GlcNAc
# In short: as §1
# [17] = biological target: GlcNAc(b1-4)[GlcNAc(b1-6)]GalNAc
# In short: as §1
# [18] = biological target: GlcNAc3Prop(b1-4)GlcNAc
# In short: as §1
# [19] = biological target: Man(a1-3)[Man(a1-6)]Man
# In short: as §1
# [20] = biological target: Man(a1-3)[Man(a1-6)]Man(a1-6)[Man(a1-2)Man(a1-3)]Man(b1-4)GlcNAc(b1-4)GlcNAc
# In short: as §1
# [21] = biological target: Neu5Ac(a2-3)Gal(b1-3)GlcNAc6S
# In short: as §1
# [22] = biological target: Neu5Ac(a2-3)Gal(b1-3)[Fuc(a1-4)]GlcNAc(b1-3)Gal(b1-4)[Fuc(a1-3)]GlcNAc
# In short: as §1
# [23] = biological target: Neu5Ac(a2-3)Gal(b1-4)[Fuc(a1-3)]GlcNAc(b1-6)[Gal(b1-3)]GalNAc
# In short: as §1
# [24] = biological target: Neu5Ac(a2-6)Gal(b1-4)GlcNAc(b1-2)Man(a1-3)[GlcNAc(b1-2)Man(a1-6)]Man(b1-4)GlcNAc(b1-4)GlcNAc
# In short: as §1
# [25] = biological target: Neu5Ac(a2-6)Gal(b1-4)GlcNAc(b1-2)Man(a1-3)[Neu5Ac(a2-6)Gal(b1-4)GlcNAc(b1-2)Man(a1-6)]Man(b1-4)GlcNAc(b1-4)GlcNAc
# In short: as §1
# [26] = biological target: Neu5Ac(a2-6)Gal(b1-4)GlcNAc(b1-2)Man(a1-6)[Gal(b1-4)GlcNAc(b1-2)Man(a1-3)]Man(b1-4)GlcNAc(b1-4)GlcNAc
# In short: as §1
# [27] = biological target: Neu5Ac(a2-6)Gal(b1-4)GlcNAc(b1-3)Gal(b1-4)[Fuc(a1-3)]GlcNAc(b1-3)Gal(b1-4)[Fuc(a1-3)]GlcNAc
# In short: as §1
# [28] = biological target: Neu5Ac(a2-8)Neu5Ac(a2-8)Neu5Ac(a2-3)Gal(b1-4)Glc
# In short: as §1
binder,measurement,setting,value
"Regenerating Gene I (Homo sapiens), P05451 (protein) MAQTSSYFMLISCLMFLSQSQGQEAQTELPQARISCPEGTNAYRSYCYYFNEDRETWVDADLYCQNMNSGNLVSVLTQAEGAFVASLIKESGTDDFNVWIGLHDPKKNRRWHWSSGSLVSYKSWGIGAPSSVNPGYCVSLTSSTGFQKWKDVPCEDKFSFVCKFKN",glycan array binding signal (z-score),[1],0.417
same,glycan array binding signal (z-score),[2],-0.479
same,glycan array binding signal (z-score),[3],0.315
same,glycan array binding signal (z-score),[4],3.58
same,glycan array binding signal (z-score),[5],0.102
same,glycan array binding signal (z-score),[6],-0.537
same,glycan array binding signal (z-score),[7],-0.396
same,glycan array binding signal (z-score),[8],0.071
same,glycan array binding signal (z-score),[9],0.272
same,glycan array binding signal (z-score),[10],0.291
same,glycan array binding signal (z-score),[11],-0.588
same,glycan array binding signal (z-score),[12],-0.118
same,glycan array binding signal (z-score),[13],0.836
same,glycan array binding signal (z-score),[14],-0.206
same,glycan array binding signal (z-score),[15],-0.215
same,glycan array binding signal (z-score),[16],2.18
same,glycan array binding signal (z-score),[17],1.91
same,glycan array binding signal (z-score),[18],-0.533
same,glycan array binding signal (z-score),[19],7.74
same,glycan array binding signal (z-score),[20],-0.594
same,glycan array binding signal (z-score),[21],-0.09
same,glycan array binding signal (z-score),[22],5.84
same,glycan array binding signal (z-score),[23],-0.128
same,glycan array binding signal (z-score),[24],-0.412
same,glycan array binding signal (z-score),[25],-0.473
same,glycan array binding signal (z-score),[26],-0.33
same,glycan array binding signal (z-score),[27],-0.304
same,glycan array binding signal (z-score),[28],-0.596
